High-throughput results as filed in PubChem.
MCF10A rerep – A quantitative high throughput screen for small molecules that induce DNA re-replication in MCF 10a normal breast cells. MCF 10A DNA re-replication, Hoechst nuclear intensity, 48 h. Potency, µM (series often up to 46.1 µM), actives largely listed as activators. hit rate 2.9% among 350,000. AID 624296, 2012; also: nearly all actives have a fitted effect of over 50% in size
RORgamma inh – qHTS for inhibitors of ROR gamma transcriptional activity; Nuclear receptor ROR-gamma (Mus musculus), P51450; Drosophila S2 Gal4-RORgamma UAS-luciferase reporter, 20 h; Potency, µM (top dose mostly 53.6 µM), actives largely listed as inhibitors; hit rate 5.4% among 310,000; also: nearly all actives have a fitted effect of over 60% in size
Target sequence (P51450 whole entry, looked up, the tested form may be a part): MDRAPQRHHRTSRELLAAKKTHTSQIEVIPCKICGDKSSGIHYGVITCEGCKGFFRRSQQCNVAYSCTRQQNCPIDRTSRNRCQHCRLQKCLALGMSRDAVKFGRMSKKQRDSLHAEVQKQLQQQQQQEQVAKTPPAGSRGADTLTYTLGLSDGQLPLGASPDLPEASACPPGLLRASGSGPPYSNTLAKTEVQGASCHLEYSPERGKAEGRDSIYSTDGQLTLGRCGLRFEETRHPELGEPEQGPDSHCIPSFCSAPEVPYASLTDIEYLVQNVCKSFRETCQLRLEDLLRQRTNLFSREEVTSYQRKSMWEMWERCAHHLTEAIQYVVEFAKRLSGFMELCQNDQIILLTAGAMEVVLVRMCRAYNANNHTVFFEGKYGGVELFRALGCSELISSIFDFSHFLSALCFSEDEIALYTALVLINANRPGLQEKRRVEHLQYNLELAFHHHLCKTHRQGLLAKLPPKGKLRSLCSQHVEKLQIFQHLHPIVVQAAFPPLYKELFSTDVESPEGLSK
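A Gal4/UAS one-hybrid system in insect cells: metallothionein-promoter Gal4–ROR gamma fusion plus Photinus luciferase reporter. Copper sulfate 700 uM final, 20 hr ambient incubation, luminescent detection after 10 min with reagent.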
SW480 rerep – A quantitative high throughput screen for small molecules that induce DNA re-replication in SW480 colon adenocarcinoma cells; SW480 DNA re-replication, Hoechst DNA content imaging, 48 h; Potency, µM (series often up to 46.1 µM), actives largely listed as activators; hit rate 1.8% among 340,000; AID 624297, 2012; also: nearly all actives have a fitted effect of over 55% in size
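DNA re-replication was detected as more nuclei of elevated Hoechst intensity after 48 hr exposure to compound (23 nL pinned per well of 250 cells).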
IL-1B inflam inh – qHTS for Inhibitors of Inflammasome Signaling: IL-1-beta AlphaLISA Primary Screen | THP-1 LPS/ATP IL-1B secretion, AlphaLISA, 16 h; active compounds read low | activity change, % at 57.5 µM | hit rate 4.7% among 360,000 | AID 743279, 2014; in the data active = activity change below about -50%; inconclusive = mostly about -30% to -49%
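Secreted IL-1B measured by AlphaLISA bead assay after 16 h compound exposure of THP-1 cells; compounds (final up to 57.5 uM) added 1 h before LPS (250 ng/mL) and ATP (1.25 mM) stimulation; lower signal means less secretion.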
VP16 counter – VP16 counterscreen qHTS for inhibitors of ROR gamma transcriptional activity; AID 2546, 2010; Drosophila S2 Gal4-VP16 UAS-luciferase, luminescence, 20 h; hit rate 3.5% among 310,000; Potency, µM (series often up to 53.6 µM), actives largely listed as inhibitors;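 also: Gal4-VP16 expression switched on by copper sulfate through the metallothionein promoter; nearly all actives have a fitted effect of over 50% in size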
Of the large screens only hits and unclear results are named; the others gave an inactive call. Hits are enriched below; roughly 11% of the tested compounds scored in any of these assays. Unless noted, calls follow the shape of the dose curve; as a rule, active = well fitted curve in the direction sought with a large enough effect; inconclusive = small, poorly fitted or top-dose-only effect, or another doubt; inactive = no such curve, though single readings can be large; an effect the other way counts as inactive or inconclusive.

O=C(CSc1ncnc2ccccc12)NCc1ccc2c(c1)OCO2	none
O=C(NCC(c1ccco1)N1CCc2ccccc2C1)C(=O)Nc1ccccc1 (configuration not stated)	none (no result: RORgamma inh, VP16 counter)
O=C(NCc1nc2ccccc2[nH]1)c1ccc([N+](=O)[O-])cc1	none
CC[n+]1c(C)sc2c(C)cc(C)cc21	none
CC(C)CCn1c(O)c(N=Nc2ccccn2)c2ccccc21	MCF10A rerep inconclusive, RORgamma inh 14µM, VP16 counter 11µM
Cn1c(=O)c(/C=C/c2ccccc2)nc2ccccc21	MCF10A rerep 11.6µM, RORgamma inh inconclusive, SW480 rerep inconclusive
Clc1ccc(CSc2nccn2Cc2ccccc2)cc1	RORgamma inh inconclusive, SW480 rerep inconclusive, IL-1B inflam inh -73
CC(O)(Cc1ccccn1)Cc1ccccn1	none (no result: RORgamma inh, VP16 counter)
COc1ccc(NC(=O)CN(C)C(=O)c2cccc(S(=O)(=O)N3CC4(C)CC3CC(C)(C)C4)c2)cc1 (configuration not stated)	MCF10A rerep inconclusive, IL-1B inflam inh -72 (no result: RORgamma inh, VP16 counter)
CN(C(=S)NC1CCCCC1)C1(c2ccccc2Cl)CCCCC1=O (configuration not stated)	RORgamma inh 13µM, VP16 counter inconclusive
COc1ccc(S(N)(=O)=O)cc1C(=O)NNC(=O)c1cccc(S(=O)(=O)N2CCOCC2)c1	none (no result: RORgamma inh, VP16 counter)
CCCOc1ccc(Br)cc1-c1cc(-c2ccc(Cl)cc2)[nH]c1-c1ccncc1	none (no result: MCF10A rerep, SW480 rerep, IL-1B inflam inh)
COc1ccc(OCCOC(=O)C(C)NS(=O)(=O)c2ccc(NC(C)=O)cc2)cc1 (configuration not stated)	IL-1B inflam inh -77 (no result: RORgamma inh, VP16 counter)
COc1ccc(CNC(=O)Nc2ccc(OC)cc2)cc1	MCF10A rerep 18µM, SW480 rerep inconclusive
O=C(/C=C/c1ccccc1)NCCSCc1ccccc1	RORgamma inh inconclusive, VP16 counter 13µM
CC(=O)C1CCC2C3CC(C)=C4CC(O)CCC4(C)C3CCC12C (configuration not stated)	MCF10A rerep inconclusive, SW480 rerep inconclusive, IL-1B inflam inh -98.7 (no result: RORgamma inh, VP16 counter)
CCCCCNC(=O)C1C(=O)Nc2ccccc2C(=O)N1c1c(C)cccc1C (configuration not stated)	none (no result: MCF10A rerep, RORgamma inh, SW480 rerep, VP16 counter)
O=C(N/N=C/c1cc(Cl)c(O)c(Cl)c1)c1cc2c(ccc3ccccc32)o1	MCF10A rerep inconclusive, SW480 rerep 15µM
Cc1cccnc1NC(=O)c1cccc(S(=O)(=O)N2CCCc3ccccc32)c1	RORgamma inh 11µM, VP16 counter inconclusive
CC1=C(C(=O)N(C)C)CC(CC(=O)NCCCCc2ccccc2)C(=O)N1Cc1ccccc1 (configuration not stated)	none (no result: MCF10A rerep, RORgamma inh, SW480 rerep, VP16 counter)
CCCCn1c(=NC(=O)c2cccnc2)c(C(=O)OCC)cc2c(=O)n3ccccc3nc21	none
O=C(Nc1ccc(Cl)cn1)c1ccccc1F	MCF10A rerep 13µM, SW480 rerep 11.6µM
CC(=O)Nc1ccc(NC2=CC(=O)c3ccccc3C2=O)cc1	VP16 counter inconclusive
CN1C(=O)/C(=C/c2ccccc2OCc2cccc(F)c2)N(C)C1=S	none
Cc1ccc(OC(=O)CCNC(=O)c2ccccc2Cl)c(Br)c1	none (no result: RORgamma inh, VP16 counter)
Cc1ccc(N2C(=O)CC(Sc3nc(C)cc(C)n3)C2=O)cc1 (configuration not stated)	MCF10A rerep inconclusive, RORgamma inh inconclusive, SW480 rerep inconclusive
Fc1ccccc1-n1c(-c2ccc3ccccc3n2)n[nH]c1=S	RORgamma inh 1.4µM, SW480 rerep inconclusive, VP16 counter inconclusive
O=C(c1cc(COc2ccc3ncccc3c2)on1)N1CCCCCC1	RORgamma inh inconclusive, SW480 rerep inconclusive, VP16 counter inconclusive
O=C(NC(=S)N1CCCCC1)C12CC3CC(CC(C3)C1)C2	RORgamma inh 7.1µM, VP16 counter 13µM
OC[C@H]1O[C@@H](c2nc(-c3ccc4[nH]ccc4c3)no2)[C@H](O)[C@@H](O)[C@H]1O	none (no result: MCF10A rerep, RORgamma inh, SW480 rerep, VP16 counter)
Cn1cccc1C(=O)N/N=C/c1c(Cl)cccc1Cl	none
O=C1CCCC=C1[C@@H](O)COCc1ccccc1	none (no result: MCF10A rerep, SW480 rerep, IL-1B inflam inh)
COCC(=O)N1CCC2(CCN(Cc3ccccc3OC)CC2)CC1	none (no result: MCF10A rerep, SW480 rerep, IL-1B inflam inh)
CNc1ncnc2ccc(-c3ccc4c(c3)OCO4)cc12	none (no result: MCF10A rerep, SW480 rerep, IL-1B inflam inh)
O=C(NC(=S)Nc1cccnc1)c1cccc(Br)c1	RORgamma inh inconclusive, VP16 counter inconclusive
O=C1CN(C(=O)c2ccccc2F)c2ccccc2N1	none
CCO/C(C)=N/Oc1cc(OC)cc(OC)c1	none (no result: MCF10A rerep, RORgamma inh, SW480 rerep, VP16 counter)
O=C(Nc1ccccc1)OC[C@@H]1C=CS(=O)(=O)N1Cc1ccc(Br)cc1	IL-1B inflam inh -68 (no result: MCF10A rerep, RORgamma inh, SW480 rerep, VP16 counter)
c1ccc2c(c1)CC1(CCCC1)n1nnnc1-2	RORgamma inh 0.708µM
Cc1cc(/C=N/Nc2nc(N)ncc2[N+](=O)[O-])c(C)n1-c1ccccc1F	RORgamma inh 1.6µM, VP16 counter 7.1µM (no result: MCF10A rerep, SW480 rerep, IL-1B inflam inh)
Cc1ccc(C(=O)c2cc([N+](=O)[O-])ccc2N2CCN(C)CC2)cc1	MCF10A rerep 16µM, SW480 rerep 10µM
CCOc1cc(C2C(C#N)=C(N)Oc3n[nH]c(CC)c32)ccc1OCCN1CCOCC1 (configuration not stated)	IL-1B inflam inh -61
COc1ccc(Nc2nc(-c3sc(C)nc3C)cs2)c(OC)c1	MCF10A rerep inconclusive, SW480 rerep 20.6µM
O=C1c2ccccc2C(=O)c2[nH]c(=O)[nH]c21	MCF10A rerep inconclusive, RORgamma inh 4µM, SW480 rerep 1.3µM, IL-1B inflam inh inconclusive, VP16 counter 7.1µM
